Drawing on PubChem BioAssay (NCATS), this text covers max response, outcome and Potency for 16 molecules.

For assay [1], the system named is CRL-7250. The experiment in a line: Cytotoxic Profiling of Annotated Libraries Using Quantitative High-Throughput Screening (AID 1296008). Further: potency means the concentration at half of the fitted maximal effect. On max response: on the % scale 0 is the no-effect control and ±100 the full control effect. Conditions: Five cell lines viability, CellTiter-Glo ATP luminescence, 48-72 h; max response: active compounds read low. In short, it runs like this: (§1)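 Cytotoxicity was measured as CellTiter-Glo ATP luminescence, read after 10 min at room temperature. Compound treatment of the cells lasted 48 or 72 hr at 37 degrees Celsius in a qHTS format.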
A general note: In ATP-based viability assays light output follows the ATP content of the culture.

For assay [2], the system named is HEK293. The assay is described as above. Particulars: Five cell lines viability, CellTiter-Glo ATP luminescence, 48-72 h; max response: active compounds read low. The gist of the method:
as §1

Assay [3] concerns KB-3-1. The assay is described as above. Conditions: Five cell lines viability, CellTiter-Glo ATP luminescence, 48-72 h; max response: active compounds read low. The gist of the method:
as §1

The test system of assay [4] is NIH3T3. Described as above. Conditions: Five cell lines viability, CellTiter-Glo ATP luminescence, 48-72 h; max response: active compounds read low. In short, it runs like this:
as §1

The test system of assay [5] is HACAT. The experiment in a line: qHTS assay to identify novel small-molecules to repurpose for Merkel cell carcinoma treatment (AID 1296009). Conditions: MCC and control cell lines, CellTiter-Glo viability, 72 h; at 44.8 µM (top of the series) unless noted. The gist of the method:
(§2)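 After compound transfer in DMSO, plates were kept 72 hr at 37 degree celsius. Luminescent ATP signal from CellTiter-Glo served as viability measure, normalized against DMSO and no-cell controls.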
In general terms: Quantitative high-throughput screening tests each substance at several concentrations.

Assay [6] has as its system MCC-13. The assay is described as above. Particulars: MCC and control cell lines, CellTiter-Glo viability, 72 h; series mostly up to 46 µM. The gist of the method: as §2
In assay [7] the test system is HaCat. The experiment in a line: Cytotoxic Profiling of Annotated Libraries Using Quantitative High-Throughput Screening (AID 1296008). Further: potency means the concentration at half of the fitted maximal effect. On max response: on the % scale 0 is the no-effect control and ±100 the full control effect. Conditions: Five cell lines viability, CellTiter-Glo ATP luminescence, 48-72 h; max response: active compounds read low. The gist of the method:
as §1

Assay [8] deals with TAB165. The experiment in a line: qHTS profiling for inhibitors of Plasmodium falciparum proliferation (AID 504749). Further: potency means the concentration at half of the fitted maximal effect. Conditions: P. falciparum in erythrocytes, SYBR Green DNA, 72 h; series mostly up to 28.7 µM. The gist of the method:
(§3)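 Three-day growth assay of blood-stage parasites in erythrocytes (0.3% parasitemia, 2.5% hematocrit) at 37 C, 5% CO2, quantified by SYBR Green DNA staining after overnight detergent lysis.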

Assay [9] concerns W2. The description is as above. Conditions: P. falciparum in erythrocytes, SYBR Green DNA, 72 h; series mostly up to 28.7 µM. In short, it runs like this: as §3

SMILES strings stand for the structures. Where “and” joins values, the source holds several entries; their conditions need not be identical. Identical values can stand only once. Records with an inconclusive call do not appear. Unmarked numbers belong to inactive results. Calls of active or inactive are those of the source. The call rests on the fitted dose curve; in most records, active means well fitted inhibition curve with a large enough effect; inconclusive means small, poorly fitted or top-dose-only effect; inactive means flat fitted curve, though single readings scatter.
Further: nearly all actives have a fitted effect of over 60% in size.

As to `CN(C(=O)c1ccc(F)cc1C(F)(F)F)C1CCN(c2nnc(-c3ccnn3C)c3ccccc23)CC1`, the max response was -27.2% and -23.7% in assay [1]; -60.8% in assay [2]; -19.8% in assay [3]; -30.1% and 3.56% in assay [4]. In addition, the outcome in assay [5] was inactive. Further, in assay [6], the Potency result is “inactive”.

On to `Cn1c(=O)c(F)c(Nc2ccc(I)cc2F)c2c(=O)n(C[C@@H](O)CO)cnc21`, for which the Potency in [1] was 0.935 µM (active). Besides, in assay [3], the max response is -4.57%.

Regarding `COCC(=O)NCC=Cc1ccc2ncnc(Nc3ccc(Oc4ccc(C)nc4)c(C)c3)c2c1`, the Potency in [1] is 23.5 µM (active); in [2], 13.2 µM (active). Moreover, the max response in assay [4] is -10.3%.

Regarding `COc1nc(-c2ccc3c(c2)OCO3)n(-c2ccc(NC(=O)CSc3ccccc3)cc2)n1`, the max response in assay [1] was -34%; in assay [3], -3.01% and -18.6%; in assay [4], -26.7%. In addition, the result in assay [7] and in assay [5] was inactive. For the same molecule, the Potency result in [6] is “inactive”.

On to `CCOC(=O)N[C@@H]1CC[C@@H]2[C@@H](C1)C[C@H]1C(=O)O[C@H](C)[C@H]1[C@@H]2C=Cc1ccc(-c2cccc(F)c2)cn1`, for which the results for the max response in assay [1] and in assay [4] were -6.96% and -8.03%, respectively. The Potency entry in [6] is “inactive”.

`Cc1ccccc1C(OCCN(C)C)c1ccccc1` (stereo not drawn): the Potency was 7.94 µM (active) in assay [8] and 4.26 µM (active) in assay [9]. Besides, the call in [1], in assay [7], in assay [3] and in assay [5] was inactive. In addition, the max response in assay [7] was -11.7%; in [3], 4.24% and -3.9%; in [4], -2.58% and 4.52%. Further, the Potency entry in assay [6] was “inactive”.

With `CCC(C)N(C)C(=O)c1cc2ccccc2c(-c2ccccc2Cl)n1` (stereo not drawn), the max response in assay [1] was 0.969%; in assay [3] it was 3.08%; in assay [4], -14%. In addition, the result in assay [7] and in assay [5] was inactive. For the same molecule, in assay [6], the Potency result was “inactive”.

Turning to `CN(C)c1ccc(Nc2nc(N)n(C(=O)c3c(F)cccc3F)n2)cc1`, the max response in assay [1] is 4.97%. Moreover, the Potency in assay [4] was 10.5 µM (active).

With `CN(C)c1ccc(C2Nc3ccc4ccccc4c3C3=C2C(=O)CC(C)(C)C3)cc1Br` (stereo not drawn), the max response in assay [1] is -23.7% and -20.8%; in assay [7], -24.3% and -7.34%; in [3] it was 1.11% and -17.2%; in assay [4] it was -6.99% and -2.22%. In addition, in assay [6], the Potency result was “inactive”.

Consider `COc1ccc(C2=N[C@H](c3ccc(Cl)cc3)[C@H](c3ccc(Cl)cc3)N2C(=O)N2CCNC(=O)C2)c(OC(C)C)c1`, for which the Potency is 3.32 µM (active) in assay [1] and 11.8 µM (active) in assay [2]. Further, the Potency result in assay [6] was “inactive”.

Consider `N#CC[C@H](C1CCCC1)n1cc(-c2ncnc3[nH]ccc23)cn1`, for which the max response is -20.9% and 3.07% in assay [1]; 0.777% in assay [7]. Also, the result in assay [7] and in assay [5] was inactive. The Potency result in assay [6] is “inactive”.

Consider `Nc1cccc(S(=O)(=O)N2CCCN(S(=O)(=O)c3ccc4c(c3)OCCO4)CC2)c1`, for which the max response in [1] is 0.264%; in assay [7], -12.2%; in [3], -7.85%; in [4] it was -8.98%. In addition, in assay [6], the Potency entry was “inactive”.

With `COc1cc(Oc2ccnc3cc(OC)c(OC)cc23)ccc1NC(=O)NC(C)c1nccs1` (stereo not drawn), the max response in [1] is -3.15% and -18.6%. Further, the molecule was classed as inactive in assay [7], in assay [4] and in assay [5]. Also, the Potency entry in assay [6] is “inactive”.

For `Cc1c(CCOc2ccc(C(=O)O)cc2)c2cc(Cl)ccc2n1C(c1ccccc1)c1ccccc1`, the max response was -5.22% in assay [1], 0.869% in assay [7], -12.2% in assay [3] and -32.3% in assay [4]. Also, the Potency entry in assay [6] was “inactive”.

For `Nc1nc2ccc(OC(F)(F)F)cc2s1`, the Potency entry in assay [8], in [9] and in assay [6] was “inactive” throughout. In addition, the result in [1] and in assay [5] was inactive. Moreover, the max response in assay [3] was -6.76%; in [4], -3.98%.

On to `Cc1ccc(-n2nc(C(C)(C)C)cc2NC(=O)Nc2ccc(OCCN3CCOCC3)c3ccccc23)cc1`, for which the max response in assay [1] was 1.93% and -9.63%; in [4], -5.48%. For the same molecule, the molecule was classed as inactive in [3] and in [5]. The Potency result in [6] is “inactive”.
